This is one part of a sample in which hits are shown more often than they occur.
HIV RNase H inh-1 – inhibitors of HIV-1 reverse transcriptase RNase H | RT-RNase H RNA/DNA duplex cleavage, fluorescence | inhibition, % at 10 µM | hit rate 1.9% among 65,000 | AID 565; in the data active = inhibition above about 50%
RmlC RmlD mix – RmlC/RmlD inhibition, mixture screen. RmlC/RmlD coupled enzyme inhibition, 384-well mixture HTS. inhibition, % at 5.5 µM. hit rate 0.39% among 110,000. AID 1532; in the data active = inhibition above about 30%, passing the limit was not always enough; inconclusive = no clear call, values can overlap the other calls
HIV RNase H inh-2 – confirmation of HIV-1 reverse transcriptase RNase H inhibitors | shares compounds with HIV RNase H inh-1 | Recombinant RT RNase H, fluorescent RNA/DNA duplex cleavage | inhibition, % at 10 µM | hit rate 39% among 1,000 | AID 651; in the data active = inhibition above about 48%; inconclusive = no clear call, values can overlap the other calls
* hit, by the source's call.

What do the screens show for `CCc1nnc(NC(=O)NCN2C(=O)C3C4C=CC(C4)C3C2=O)s1` (configuration not stated)?
HIV RNase H inh-1: -3.1; RmlC RmlD mix: -11.8

What do the screens show for `c1ccc2c(c1)ncn2Cc1nnc2sc(-c3ccc4c(c3)OCO4)nn12`?
HIV RNase H inh-1: 69.2*; RmlC RmlD mix: 4.9; HIV RNase H inh-2: 61.1*

What do the screens show for `O=C(c1cc(-c2cccs2)on1)N1CCN(c2ccc(F)cc2)CC1`?
HIV RNase H inh-1: -8.4; RmlC RmlD mix: 10.7

What do the screens show for `Cc1c(NS(=O)(=O)c2ccccc2)cc(Cl)c(O)c1C`?
HIV RNase H inh-1: 74.0*; RmlC RmlD mix: -4.9; HIV RNase H inh-2: 33.2

Results for O=C(c1ccc(Cl)cc1)C1CCN(C(=O)C2CC2)CC1 ?
RmlC RmlD mix: -12.4

How did O=C(NCN1C(=O)C2C3C=CC(C3)C2C1=O)Nc1nccs1 (configuration not stated) do in these assays?
HIV RNase H inh-1: 54.6*; RmlC RmlD mix: -6.4

What do the screens show for `Cc1sc(NC(=O)c2ccco2)c(C(c2cccnc2)N2CCCC2)c1C` (configuration not stated)?
RmlC RmlD mix: -10.7

Results for CCN(C(=O)c1coc(=O)c(Br)c1)c1ccc2c(c1)OCO2 ?
HIV RNase H inh-1: 2.4; RmlC RmlD mix: 123.8*

How did COc1ccc(CNC(=O)C(C)Cc2ccccc2)cc1O (configuration not stated) do in these assays?
RmlC RmlD mix: 9.9

How did CC(=O)Nc1nnc(-c2ccc3c(c2)CCCC3)o1 do in these assays?
HIV RNase H inh-1: -63.0; RmlC RmlD mix: 8.3

What do the screens show for `O=C(NCCSCc1ccccc1)c1ccc(C2SCC(=O)N2Cc2ccccc2)cc1` (configuration not stated)?
RmlC RmlD mix: 11.0

Results for CC(C)C1Cc2c(C#N)c(N)sc(=S)c2CO1 (configuration not stated) ?
HIV RNase H inh-1: 21.1; RmlC RmlD mix: -5.9

Results for COc1ccc(C2C(C#N)=C(N)N(c3sc4c(c3C#N)CCCC4)C3=C2C(=O)CC(C)(C)C3)cc1 (configuration not stated) ?
RmlC RmlD mix: 8.0

What do the screens show for `O=C(NC1CCS(=O)(=O)C1)c1c(NC(=O)C2COc3ccccc3O2)sc2c1CCCC2` (configuration not stated)?
HIV RNase H inh-1: 54.3*; RmlC RmlD mix: 2.3; HIV RNase H inh-2: 70.0*

Results for O=C(N[C@@H](c1ccccc1)[C@H](O)c1ccccc1)[C@@H]1CCCN1C(=O)OCc1ccccc1 ?
RmlC RmlD mix: -9.7

Results for Cc1ccccc1-n1c(=O)c(C#N)cc2c(=O)n3ccccc3nc21 ?
RmlC RmlD mix: 123.1

How did Cc1cccc(NC(=O)c2cc(NC(=O)c3ccco3)ccc2N2CCCCC2)c1 do in these assays?
HIV RNase H inh-1: 73.1*; RmlC RmlD mix: 20.8; HIV RNase H inh-2: inconclusive

What do the screens show for `N#Cc1c(Cc2cccc3ccccc23)nn(CCO)c1N`?
RmlC RmlD mix: -16.1

What do the screens show for `Cc1ccc(-c2nc3ncccc3o2)cc1NC(=O)COc1ccccc1`?
RmlC RmlD mix: -12.1

How did c1ccc(-n2ncc3c2ncn2nc(-c4ccco4)nc32)cc1 do in these assays?
HIV RNase H inh-1: 60.0*; RmlC RmlD mix: -3.6; HIV RNase H inh-2: 67.7*

Results for CCN1CCN(CCCNC(=O)c2cc3cc4ccc(OC)cc4nc3o2)CC1 ?
HIV RNase H inh-1: -34.1

How did C=CC[n+]1c(-c2ccc(OCC)cc2)csc1NNC(=O)Nc1ccccc1 do in these assays?
RmlC RmlD mix: 3.5

Results for COc1cc(-c2nnc3sc(-c4cccnc4)nn23)cc(OC)c1OC ?
HIV RNase H inh-1: 76.2*; HIV RNase H inh-2: 93.4*

What do the screens show for `Cc1cc(C)n(-c2nc(SCCN(C)C)c3c4c(sc3n2)COC(C)(C)C4)n1`?
RmlC RmlD mix: 9.7

What do the screens show for `CC(=O)N(Cc1cc(=O)[nH]c2ccccc12)c1cccc(C)c1`?
HIV RNase H inh-1: 81.7*; RmlC RmlD mix: 7.3; HIV RNase H inh-2: 67.1*

Results for Cc1noc(C)c1C(=O)OCC(=O)c1cc(C)n(Cc2ccccc2Cl)c1C ?
HIV RNase H inh-1: -4.4; RmlC RmlD mix: -11.4

What do the screens show for `COc1ccc(C2NC(=O)NC(C)=C2C(C)=O)cc1` (configuration not stated)?
RmlC RmlD mix: 9.4

Results for Oc1ccc(N2CCN(C(c3ccncc3)c3nnnn3C3CCCC3)CC2)cc1 (configuration not stated) ?
HIV RNase H inh-1: 78.9*; RmlC RmlD mix: 3.3; HIV RNase H inh-2: inconclusive

What do the screens show for `COc1ccc(C[C@H]2COC(=O)[C@@H]2Cc2ccc(OC3OC(CO)C(O)C(O)C3O)c(OC)c2)cc1OC` (some centres not stated)?
RmlC RmlD mix: -6.1

What do the screens show for `NC(=O)[C@H]1CC2(CC(c3cccc(NC(=O)[C@H]4CCC(=O)N4)c3)=NO2)CN1C(=O)c1cc([N+](=O)[O-])cc([N+](=O)[O-])c1` (some centres not stated)?
RmlC RmlD mix: 0.0

Results for COc1ccc(-c2cc(C(=O)Nc3cnn(Cc4ccccc4C)c3)no2)cc1OC ?
HIV RNase H inh-1: 86.5*; RmlC RmlD mix: 16.8; HIV RNase H inh-2: 17.4

What do the screens show for `CC(C)Oc1cc2oc(=O)c3c(c2cc1Cl)CCC3`?
HIV RNase H inh-1: -9.2; RmlC RmlD mix: -5.8
